# Measured values reported in publication PMC3218832.
# What was measured:
# Assay in all cases: protein binding microarray; high values mean tight binding
# Settings in all cases: dsDNA, one strand shown
# RELARELA (p65 homodimer) = RELARELA (p65 homodimer) (Homo sapiens, UniProt Q04206 1-307)
# p50p50 homodimer = p50p50 homodimer (Homo sapiens, UniProt P19838 7-356)
# p52p52 homodimer = molecular target: T1, p52p52 homodimer (Homo sapiens, UniProt Q00653 4-332)
# T1 sequence: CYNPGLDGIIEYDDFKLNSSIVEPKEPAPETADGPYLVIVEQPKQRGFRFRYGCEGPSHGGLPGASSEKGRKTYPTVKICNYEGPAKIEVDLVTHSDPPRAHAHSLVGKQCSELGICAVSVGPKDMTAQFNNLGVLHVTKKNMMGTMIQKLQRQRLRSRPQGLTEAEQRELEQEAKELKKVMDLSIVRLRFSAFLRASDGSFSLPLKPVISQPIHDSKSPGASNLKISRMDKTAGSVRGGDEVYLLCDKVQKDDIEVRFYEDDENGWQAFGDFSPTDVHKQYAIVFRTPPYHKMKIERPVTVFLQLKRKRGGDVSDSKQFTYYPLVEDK
# [1] = molecular target: RELA (p65) subunit of heterodimer;p50 subunit (Homo sapiens;Homo sapiens, UniProt Q04206;P19838 1-307;7-356)
# [2] = molecular target: RELA (p65) subunit of heterodimer;p52 subunit (Homo sapiens;Homo sapiens, UniProt Q04206;Q00653 1-307;4-332)
# RELB subunit;p50 subunit = RELB subunit;p50 subunit (Homo sapiens;Homo sapiens, UniProt Q01201;P19838 120-401;7-356)
# RELB subunit;p52 subunit = molecular target: T2, RELB subunit;p52 subunit (Homo sapiens;Homo sapiens, UniProt Q01201;Q00653 120-401;4-332)
# T2 sequence 1: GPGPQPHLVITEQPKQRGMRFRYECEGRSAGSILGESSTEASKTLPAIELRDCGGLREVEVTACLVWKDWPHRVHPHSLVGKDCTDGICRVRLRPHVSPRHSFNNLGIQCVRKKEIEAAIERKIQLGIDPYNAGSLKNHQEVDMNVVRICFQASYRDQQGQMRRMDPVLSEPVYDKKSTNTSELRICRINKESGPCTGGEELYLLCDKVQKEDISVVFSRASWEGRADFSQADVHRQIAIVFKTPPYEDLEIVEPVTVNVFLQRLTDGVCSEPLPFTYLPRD
# T2 sequence 2: T1 sequence
# [3] = molecular target: C-Rel subunit;p50 subunit (Homo sapiens;Homo sapiens, UniProt Q04864;P19838 1-285;7-356)
# [4] = molecular target: T3, C-Rel subunit;p52 subunit (Homo sapiens;Homo sapiens, UniProt Q04864;Q00653 1-285;4-332)
# T3 sequence 1: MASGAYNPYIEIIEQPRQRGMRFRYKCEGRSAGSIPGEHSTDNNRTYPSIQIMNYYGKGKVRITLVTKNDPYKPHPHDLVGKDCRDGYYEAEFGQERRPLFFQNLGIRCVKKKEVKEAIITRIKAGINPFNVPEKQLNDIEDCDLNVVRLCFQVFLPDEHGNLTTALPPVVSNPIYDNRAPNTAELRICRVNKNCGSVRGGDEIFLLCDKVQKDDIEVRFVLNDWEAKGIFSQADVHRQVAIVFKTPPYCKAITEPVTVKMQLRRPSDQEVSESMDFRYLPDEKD
# T3 sequence 2: T1 sequence
# Chain of p50p50 homodimer (P19838 7-356): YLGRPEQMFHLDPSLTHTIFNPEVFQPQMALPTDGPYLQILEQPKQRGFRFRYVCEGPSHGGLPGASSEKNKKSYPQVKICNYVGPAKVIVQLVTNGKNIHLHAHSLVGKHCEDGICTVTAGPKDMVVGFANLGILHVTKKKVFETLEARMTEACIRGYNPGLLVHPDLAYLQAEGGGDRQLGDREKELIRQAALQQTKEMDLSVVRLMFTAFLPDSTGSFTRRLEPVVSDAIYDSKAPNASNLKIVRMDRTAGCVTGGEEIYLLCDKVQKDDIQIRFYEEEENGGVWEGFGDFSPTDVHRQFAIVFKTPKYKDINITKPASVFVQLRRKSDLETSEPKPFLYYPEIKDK
# Chain of RELA (p65) subunit of heterodimer;p50 subunit (Q04206 1-307, chain 1 of 2): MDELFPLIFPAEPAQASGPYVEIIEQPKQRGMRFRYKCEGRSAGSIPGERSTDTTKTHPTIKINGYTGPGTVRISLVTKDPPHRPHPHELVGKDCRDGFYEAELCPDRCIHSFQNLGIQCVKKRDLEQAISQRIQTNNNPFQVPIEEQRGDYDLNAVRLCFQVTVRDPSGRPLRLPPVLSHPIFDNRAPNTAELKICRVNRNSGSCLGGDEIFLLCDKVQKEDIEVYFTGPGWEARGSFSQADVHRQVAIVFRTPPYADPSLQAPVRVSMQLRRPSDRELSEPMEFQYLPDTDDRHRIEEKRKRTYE
# Chain of RELA (p65) subunit of heterodimer;p50 subunit (P19838 7-356, chain 2 of 2): as the sequence (P19838 7-356) above
# Chain of RELARELA (p65 homodimer) (Q04206 1-307): as the sequence (Q04206 1-307, chain 1 of 2) above
Sequence,binding signal (RELARELA (p65 homodimer)) [z-score],binding signal (p50p50 homodimer) [z-score],binding signal (p52p52 homodimer) [z-score],binding signal [1] [z-score],binding signal [2] [z-score],binding signal (RELB subunit;p50 subunit) [z-score],binding signal (RELB subunit;p52 subunit) [z-score],binding signal [3] [z-score],binding signal [4] [z-score]
CAGGTTTCCCT,0.821,1.16,1.21,1.39,1.33,1.28,1.76,1.26,0.893
GGGTTCGTCCC,0.22,0.238,1.59,0.186,1.09,0.251,0.438,0.489,0.747
AGGATCACCCT,-0.477,-0.136,-0.277,-0.316,-0.525,-0.14,-0.242,-0.558,-0.421
CAAGAGATCCT,-0.295,-1.92,-0.611,-1.27,-1.22,-0.959,-0.999,-1.42,-1.16
GGAGGACCCCT,-0.648,-0.192,-0.0995,0.108,0.173,-0.321,-0.0771,0,0.275
CGATAGCTCCT,-0.609,-1.63,-0.796,-1.07,-1.04,-1.34,-1,-1.65,-1.09
AGATTGACCCT,-0.149,-0.594,-0.42,-0.583,-0.704,-0.635,-0.605,-0.895,-0.787
AAGATTTCCCC,2.26,1.48,2.39,2.11,2,2.3,2.17,1.73,2.03
GGAAATCCCCT,3.63,1.5,3.23,3.21,3.34,2.45,3.27,3.04,3.88
CGGGGCATCCT,-0.458,0.212,0.516,0.0241,0.306,0.179,0.34,0.188,0.458
CAGGTCATCCT,-0.599,-1.84,-0.537,-1.21,-1.08,-1.24,-0.916,-1.52,-1.02
AGGTACATCCT,-0.603,-0.00392,0.047,-0.495,-0.249,-0.147,-0.293,-0.674,-0.415
AGAAAGTCCCC,1.93,1.38,2.13,1.84,1.96,2.19,1.93,1.62,1.91
GGGTAACCCCT,1.23,0.71,1.97,1.42,1.8,0.672,1.45,0.858,1.95
GAATGAGCCCT,-1.06,-1.39,-0.606,-0.778,-0.989,-1.17,-0.969,-1.55,-1.02
CAAAAAGTCCC,2.29,1.2,2.38,1.75,1.58,2.23,1.75,1.53,2.25
GAATGGCCCCT,-0.247,0.432,0,0.128,0.262,0.27,0.242,-0.321,-0.168
CAGTAAATCCT,-0.441,-1.23,-0.605,-0.903,-0.822,-0.822,-0.598,-1.01,-0.81
CGGGAACTCCT,1.67,0.314,0.181,0.357,0.17,-0.0239,0.0296,0.188,0.424
CGAGATACCCC,-0.193,0.305,0.114,0.439,0.228,0.539,0.921,0.515,0.344
CAATATTTCCC,2.26,1.03,0.706,1.27,1.06,0.775,0.965,1.45,1.08
GAAAGTTCCCT,0.999,1.15,1.11,1.12,1.03,0.985,0.987,0.705,0.73
CAAAACACCCC,0.0833,0.707,0.313,0.534,0.701,0.488,1.03,0.611,0.701

Sequence,binding signal (RELARELA (p65 homodimer)) [z-score],binding signal (p50p50 homodimer) [z-score],binding signal (p52p52 homodimer) [z-score],binding signal [1] [z-score],binding signal [2] [z-score],binding signal (RELB subunit;p50 subunit) [z-score],binding signal (RELB subunit;p52 subunit) [z-score],binding signal [3] [z-score],binding signal [4] [z-score]
GGGGTAACCCT,1.24,0.343,1.02,0.666,1.02,0.227,0.871,0.285,0.871
CAGTTACTCCT,-0.453,-1.22,-0.649,-0.763,-0.94,-0.976,-0.763,-1.08,-0.871
GGATAAATCCC,0.859,0.48,0.567,0.64,0.582,0.489,0.482,0.867,0.396
GGATGTCCCCC,0.799,1.11,1.17,1.69,1.37,1.27,1.47,1.1,1.45
GGGGTCATCCT,-0.528,-0.376,-0.115,-0.626,-0.394,-0.425,-0.362,-0.494,-0.0992
CGAGGCATCCC,-0.716,-1.34,-0.635,-1.05,-0.831,-0.973,-0.906,-1.02,-0.807
CGAAGCTTCCC,0.142,-0.668,-0.466,-0.322,-0.568,-0.617,-0.463,-0.253,-0.652
GGATTTCTCCT,0.534,-0.711,-0.416,-0.294,-0.389,-0.703,-0.78,-0.477,-0.189
GGGATGGCCCC,-0.135,0.31,1.6,0.79,1.15,0.678,0.614,0.492,0.746
GGAATGATCCC,-0.0862,-0.737,-0.387,-0.382,-0.396,-0.763,-0.764,-0.432,-0.264
AAGTGATTCCT,-0.0511,-0.869,-0.482,-0.602,-0.719,-0.843,-0.976,-0.572,-0.598
GGAAGAGCCCT,-0.298,-0.632,-0.649,-0.191,-0.503,-0.91,-0.727,-0.606,-0.318
AGGAGCCCCCT,-0.528,1.32,0.61,1.07,0.992,1.2,1.26,1.02,0.757
AGGAGGATCCT,-0.49,-1.69,-0.694,-0.999,-1.04,-0.926,-0.821,-1.4,-0.915
GGATTCATCCT,-0.727,-2.29,-0.817,-1.18,-0.991,-1.18,-0.967,-1.49,-0.792
AGGTAGCTCCT,-0.716,-0.916,-0.638,-0.909,-0.901,-0.802,-0.975,-1.36,-0.889
CAATGGTTCCT,0.0242,-1.26,-0.536,-0.894,-0.883,-0.727,-0.56,-0.994,-0.857
CAGAATTCCCC,3.2,1.49,2.61,2.25,2.29,2.26,2.21,1.73,2.61
CAGGAACTCCC,1.07,0.648,0.144,0.636,0.288,0.322,0.116,0.424,0.208
AAGAGTACCCT,-0.409,0.828,0.248,0.398,0.224,0.66,0.374,0.116,0.104
AGGTAGGCCCT,-0.932,-0.756,-0.535,-0.978,-0.63,-0.647,-0.561,-1.13,-0.598
GAATAGACCCT,-0.683,-0.579,-0.346,-0.545,-0.606,-0.679,-0.749,-1.19,-0.574
